The full list was thinned out, with the strongest signals kept by preference.
Legend:
Experiment in all cases: glycan array binding signal (z-score within array); higher = stronger binding
Settings in all cases: glycan notation: IUPAC condensed, linker removed
[1] = target: Fuc(a1-2)Gal(b1-4)GlcNAc(b1-2)Man(a1-3)[Fuc(a1-2)Gal(b1-4)GlcNAc(b1-2)Man(a1-6)]Man(b1-4)GlcNAc(b1-4)GlcNAc
Outline: (§1)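 Columns mapping to the same glycan were averaged after glycan names were converted to IUPAC-condensed notation. The data come from 3228 arrays in the Consortium for Functional Glycomics database, limited to those with an available protein sequence. Binding is reported as a within-array Z-score averaged across arrays of one protein sequence and across linkers.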

[2] = target: Fuc(a1-2)Gal(b1-4)GlcNAc(b1-2)[Fuc(a1-2)Gal(b1-4)GlcNAc(b1-4)]Man(a1-3)[Fuc(a1-2)Gal(b1-4)GlcNAc(b1-2)Man(a1-6)]Man(b1-4)GlcNAc(b1-4)GlcNAc
Outline: as §1

[3] = target: Fuc(a1-2)Gal(b1-4)GlcNAc(b1-3)Gal(b1-4)GlcNAc(b1-2)Man(a1-3)[Fuc(a1-2)Gal(b1-4)GlcNAc(b1-3)Gal(b1-4)GlcNAc(b1-2)Man(a1-6)]Man(b1-4)GlcNAc(b1-4)GlcNAc
Outline: as §1

[4] = target: Fuc(a1-2)Gal(b1-4)[Fuc(a1-3)]GlcNAc(b1-3)Gal(b1-4)[Fuc(a1-3)]GlcNAc(b1-3)Gal(b1-4)[Fuc(a1-3)]GlcNAc
Outline: as §1

[5] = target: Fuc(a1-2)Gal6S(b1-3)GlcNAc6S
Outline: as §1

[6] = target: Fuc(a1-2)[GalNAc(a1-3)]Gal(b1-4)GlcNAc(b1-3)Gal(b1-4)GlcNAc
Outline: as §1

[7] = target: Fuc(a1-2)[GalNAc(a1-3)]Gal(b1-4)GlcNAc(b1-3)GalNAc
Outline: as §1

[8] = target: Fuc(a1-2)[GalNAc(a1-3)]Gal(b1-4)[Fuc(a1-3)]GlcNAc
Outline: as §1

[9] = target: Fuc(a1-3)[GalNAc(b1-4)]GlcNAc
Outline: as §1

[10] = target: Gal(a1-3)Gal(b1-4)GlcNAc(b1-2)Man(a1-3)[Gal(a1-3)Gal(b1-4)GlcNAc(b1-2)Man(a1-6)]Man(b1-4)GlcNAc(b1-4)GlcNAc
Outline: as §1

Gal(a1-3)GalNAc = target: Gal(a1-3)GalNAc
Outline: as §1

[11] = target: Gal(a1-4)Gal(b1-4)GlcNAc(b1-2)Man(a1-3)[Gal(a1-4)Gal(b1-4)GlcNAc(b1-2)Man(a1-6)]Man(b1-4)GlcNAc(b1-4)GlcNAc
Outline: as §1

[12] = target: Gal(b1-3)GalNAc(a1-3)[Fuc(a1-2)]Gal(b1-4)GlcNAc
Outline: as §1

[13] = target: Gal(b1-3)GlcNAc(a1-3)Gal(b1-4)GlcNAc
Outline: as §1

[14] = target: Gal(b1-3)GlcNAc(b1-2)Man(a1-3)[Gal(b1-3)GlcNAc(b1-2)Man(a1-6)]Man(b1-4)GlcNAc(b1-4)GlcNAc
Outline: as §1

[15] = target: Gal(b1-4)GlcNAc(a1-6)Gal(b1-4)GlcNAc
Outline: as §1

[16] = target: Gal(b1-4)GlcNAc(b1-2)Man(a1-3)[Gal(b1-4)GlcNAc(b1-2)Man(a1-6)]Man(b1-4)GlcNAc(b1-4)GlcNAc
Outline: as §1

[17] = target: Gal(b1-4)GlcNAc(b1-2)[Gal(b1-4)GlcNAc(b1-6)]Man(a1-6)[Gal(b1-4)GlcNAc(b1-2)Man(a1-3)]Man(b1-4)GlcNAc(b1-4)[Fuc(a1-6)]GlcNAc
Outline: as §1

[18] = target: Gal(b1-4)GlcNAc(b1-3)Gal(b1-4)GlcNAc
Outline: as §1

[19] = target: Gal(b1-4)GlcNAc(b1-3)Gal(b1-4)GlcNAc(b1-2)[Gal(b1-4)GlcNAc(b1-3)Gal(b1-4)GlcNAc(b1-6)]Man(a1-6)[Gal(b1-4)GlcNAc(b1-3)Gal(b1-4)GlcNAc(b1-2)Man(a1-3)]Man(b1-4)GlcNAc(b1-4)GlcNAc
Outline: as §1

[20] = target: Gal(b1-4)GlcNAc(b1-3)Gal(b1-4)GlcNAc(b1-3)Gal(b1-4)GlcNAc
Outline: as §1

[21] = target: Gal(b1-4)GlcNAc(b1-3)Gal(b1-4)GlcNAc(b1-3)GalNAc
Outline: as §1

[22] = target: Gal(b1-4)GlcNAc(b1-3)Gal(b1-4)GlcNAc(b1-3)[Gal(b1-4)GlcNAc(b1-3)Gal(b1-4)GlcNAc(b1-6)]GalNAc
Outline: as §1

[23] = target: Gal3S(b1-3)[Fuc(a1-4)]GlcNAc
Outline: as §1

[24] = target: Gal3S(b1-4)[Fuc(a1-3)]Glc6S
Outline: as §1

Gal6S(b1-3)GlcNAc = target: Gal6S(b1-3)GlcNAc
Outline: as §1

[25] = target: GalNAc(b1-4)GlcNAc(b1-2)Man(a1-3)[GalNAc(b1-4)GlcNAc(b1-2)Man(a1-6)]Man(b1-4)GlcNAc(b1-4)GlcNAc
Outline: as §1

[26] = target: GlcNAc(a1-4)Gal(b1-4)GlcNAc(b1-3)Gal(b1-4)GlcNAc
Outline: as §1

[27] = target: GlcNAc(b1-2)Man(a1-3)[GlcNAc(b1-2)Man(a1-6)]Man(b1-4)GlcNAc(b1-4)GlcNAc
Outline: as §1

[28] = target: GlcNAc(b1-2)[GlcNAc(b1-6)]Man(a1-6)[GlcNAc(b1-2)Man(a1-3)]Man(b1-4)GlcNAc(b1-4)GlcNAc
Outline: as §1

B1: RBMC2 (Vibrio cholerae) (protein)
chain: KISVRSGFAIDAIGASASTLVGGTGGNLNAAVNVKDIKAIDLTWGKYYWGGYHLLALDFRMSNGSVISMGSKNYAYSKQTERFTVPAGSRIKGIKAWTAGWLLDGVQFELA
glycan array binding signal (z-score) [1]: 1.19 | glycan array binding signal (z-score) [2]: 0.016 | glycan array binding signal (z-score) [3]: 3.69 | glycan array binding signal (z-score) [4]: -0.273 | glycan array binding signal (z-score) [5]: -0.121 | glycan array binding signal (z-score) [6]: -0.171 | glycan array binding signal (z-score) [7]: -0.327 | glycan array binding signal (z-score) [8]: -0.4 | glycan array binding signal (z-score) [9]: -0.311 | glycan array binding signal (z-score) [10]: 3.79 | glycan array binding signal (z-score) (Gal(a1-3)GalNAc): -0.276 | glycan array binding signal (z-score) [11]: 4.07 | glycan array binding signal (z-score) [12]: -0.258 | glycan array binding signal (z-score) [13]: -0.3 | glycan array binding signal (z-score) [14]: 3.3 | glycan array binding signal (z-score) [15]: -0.466 | glycan array binding signal (z-score) [16]: -0.184 | glycan array binding signal (z-score) [17]: 0.211 | glycan array binding signal (z-score) [18]: -0.235 | glycan array binding signal (z-score) [19]: -0.097 | glycan array binding signal (z-score) [20]: -0.368 | glycan array binding signal (z-score) [21]: -0.363 | glycan array binding signal (z-score) [22]: -0.254 | glycan array binding signal (z-score) [23]: -0.327 | glycan array binding signal (z-score) [24]: -0.305 | glycan array binding signal (z-score) (Gal6S(b1-3)GlcNAc): -0.328 | glycan array binding signal (z-score) [25]: 1.47 | glycan array binding signal (z-score) [26]: -0.281 | glycan array binding signal (z-score) [27]: 3.67 | glycan array binding signal (z-score) [28]: -0.232
